The results in this text go back to PubChem BioAssay (EPA / NIEHS).

Calls of active or inactive are those of the source. How the source made its calls: active means hit-call score of the fitted dose curve at least 0.9, where 1 is the maximum; inactive means score below 0.9.

Assay [1] in a line: BSK_3C_VCAM1: BioMAP Diversity Plus: 3C Assay for Vascular cell adhesion molecule 1 (VCAM1) Biomarker Activity (AID 2282999). Particulars: BioMAP 3C HUVEC, VCAM1 ELISA, cytokine-stimulated; actives raise or lower the signal. An outline of the steps: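 Human umbilical vein endothelial cells were dosed with compound for 24 h, after which cell-surface VCAM-1 was quantified by ELISA. Bidirectional curve fitting used DMSO as negative control and activity baseline.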
(In general: An ELISA detects its analyte on a solid surface through an enzyme-linked reagent.)

Read-out in assay [2]: Intercellular Adhesion Molecule 1 (ICAM1), ICAM1 (gene 3383)
Briefly: BSK_3C_ICAM1: BioMAP Diversity Plus: 3C Assay for Intercellular Adhesion Molecule 1 (ICAM1) Biomarker Activity (AID 2283003). Particulars: primary human endothelial cells (HUVEC); actives raise or lower the signal. An outline of the steps: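 HUVEC primary cells stimulated under 3C conditions; ICAM1 measured by ELISA 24 h after compound dosing. Curves fitted bidirectionally against the DMSO baseline. Overt cytotoxicity checked by SRB staining of parallel cultures.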

Assay [3] in a line: BSK_3C_Proliferation: Cell Proliferation Assessment in the BioMAP Diversity Plus: 3C Assay (AID 2283006).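 On AC50: potency may reflect either rise or fall in cell number versus DMSO.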 Particulars: primary human endothelial cells (HUVEC). An outline of the steps: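 Subconfluent HUVEC (3C system) cultured with chemical; relative cell number read at 48 h by sulforhodamine B total-protein staining (0.1% SRB after 10% TCA fixation, 560 nm). Bidirectional fit relative to DMSO.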

Read-out in assay [4]: E-selectin (Homo sapiens) (UniProt P16581)
Kind of assay: BSK_3C_Eselectin: BioMAP Diversity Plus: 3C Assay for Eselectin Biomarker Activity (AID 2283015).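 On outcome: cell surface E-selectin protein quantified by ELISA 24 h after dosing.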 The note with it: primary human endothelial cells (HUVEC); actives raise or lower the signal. An outline of the steps: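 Primary human umbilical vein endothelial cells (3C system) were dosed with chemical and cell-surface E-selectin measured by ELISA 24 h later. Bidirectional curve fitting used DMSO as negative control and baseline.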

Read-out in assay [5]: Matrix Metallopeptidase 1 (MMP1), MMP1 (gene 4312)
Briefly: BSK_BE3C_MMP1: BioMAP Diversity Plus: BE3C Assay for Matrix Metallopeptidase 1 (MMP1) Biomarker Activity (AID 2283024). Particulars: primary human bronchial epithelial cells; actives raise or lower the signal. An outline of the steps:
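Human primary bronchial epithelial cells (BE3C system) dosed for 24 h; MMP-1 quantified by ELISA. Bidirectional fit against DMSO; cytotoxicity tracked in parallel cultures by SRB total-protein staining.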

Assay [6] is described as follows: BSK_BE3C_SRB: Viability Assessment in the BioMAP Diversity Plus: BE3C Assay (AID 2283028). The note with it: primary human bronchial epithelial cells. An outline of the steps:
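Human primary bronchial epithelial cells were exposed to test chemicals for 24 h. Total protein in parallel cultures was then measured by staining with 0.1% sulforhodamine B after 10% TCA fixation, with absorbance read at 560 nm. Activity was fitted bidirectionally against DMSO.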

Read-out in assay [7]: Thrombomodulin, THBD (gene 7056)
Kind of assay: BSK_3C_Thrombomodulin: BioMAP Diversity Plus: 3C Assay for Thrombomodulin Biomarker Activity (AID 2283029). The note with it: primary human endothelial cells (HUVEC); actives raise or lower the signal. An outline of the steps: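 Human umbilical vein endothelial cells were exposed to chemicals for 24 h; cell-surface thrombomodulin quantified by ELISA, with bidirectional fitting against DMSO baseline.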

Read-out in assay [8]: Vascular cell adhesion molecule 1 (VCAM1), VCAM1 (gene 7412)
Briefly: BSK_4H_VCAM1: BioMAP Diversity Plus: 4H Assay for Vascular cell adhesion molecule 1 (VCAM1) Biomarker Activity (AID 2283033). The note with it: primary human endothelial cells (HUVEC); actives raise or lower the signal. An outline of the steps: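 Primary human umbilical vein endothelial cells, 4H stimulation system, treated for 24 h; cell-surface VCAM-1 quantified by ELISA. Bidirectional fitting against DMSO; cytotoxicity tracked by SRB total-protein staining in parallel cultures.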

Read-out in assay [9]: Interferon-gamma inducible Protein 10 (IP10), CXCL10 (gene 3627)
Briefly: BSK_BE3C_IP10: BioMAP Diversity Plus: BE3C Assay for Interferon-gamma inducible Protein 10 (IP10) Biomarker Activity (AID 2283034). The note with it: primary human bronchial epithelial cells; actives raise or lower the signal. An outline of the steps: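 Primary human bronchial epithelial cells, with IP-10 measured by ELISA 24 hours after chemical dosing. Bidirectional fit against DMSO; cytotoxicity checked by SRB total protein staining in parallel cultures.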

Read-out in assay [10]: Monokine induced gamma interferon (MIG), CXCL9 (gene 4283)
Briefly: BSK_BE3C_MIG: BioMAP Diversity Plus: BE3C Assay for Monokine induced gamma interferon (MIG) Biomarker Activity (AID 2283035). Particulars: primary human bronchial epithelial cells; actives raise or lower the signal. An outline of the steps: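 ELISA read-out of MIG in human lung bronchial epithelial primary cultures, 24 h post-dosing. Bidirectional curve fit vs DMSO baseline.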

Read-out in assay [11]: urokinase plasminogen activator (uPA), PLAU (gene 5328)
Briefly: BSK_BE3C_uPA: BioMAP Diversity Plus: BE3C Assay for urokinase plasminogen activator (uPA) Biomarker Activity (AID 2283038).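 On outcome: uPA protein level quantified by ELISA in cell cultures; uPA read one day after compound addition.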 The note with it: primary human bronchial epithelial cells; actives raise or lower the signal. An outline of the steps: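 Human primary bronchial epithelial cells were exposed to chemical for 24 h, then uPA levels were measured by ELISA. Responses were fitted bidirectionally against DMSO as negative control and baseline. Parallel SRB staining of total protein gauged overt cytotoxicity.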

Read-out in assay [12]: Interleukin-6 (IL6), IL6 (gene 3569)
Kind of assay: BSK_CASM3C_IL6: BioMAP Diversity Plus: CASM3C Assay for Interleukin-6 (IL6) Biomarker Activity for (AID 2283040). The note with it: primary human coronary artery smooth muscle cells; actives raise or lower the signal.

Read-out in assay [13]: Human Leukocyte Antigen - DR isotype (HLADR), HLA-DRA (gene 3122)
Kind of assay: BSK_CASM3C_HLADR: BioMAP Diversity Plus: CASM3C Assay for Human Leukocyte Antigen - DR isotype (HLADR) Biomarker Activity (AID 2283043).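 Further: cell-surface HLA-DR protein level quantified by ELISA.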 The note with it: primary human coronary artery smooth muscle cells; actives raise or lower the signal.

Read-out in assay [14]: Low-density lipoprotein receptor (LDLR), LDLR (gene 3949)
Briefly: BSK_CASM3C_LDLR: BioMAP Diversity Plus: CASM3C Assay for Low-density lipoprotein receptor (LDLR) Biomarker Activity (AID 2283045).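 Further: LDLR protein level on the cell surface quantified by ELISA.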 The note with it: primary human coronary artery smooth muscle cells; actives raise or lower the signal.

Read-out in assay [15]: Monocyte Chemoattractant Protein-1 (MCP1), CCL2 (gene 6347)
Briefly: BSK_CASM3C_MCP1: BioMAP Diversity Plus: CASM3C Assay for Monocyte Chemoattractant Protein-1 (MCP1) Biomarker Activity (AID 2283046).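 Further: MCP-1 level quantified by ELISA 24 h after dosing.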 Particulars: primary human coronary artery smooth muscle cells; actives raise or lower the signal.

The nature of assay [16]: BSK_CASM3C_Proliferation: Cell Proliferation Assessment in the BioMAP Diversity Plus: CASM3C Assay (AID 2283047).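 Further: sub-confluent cells exposed 48 h before staining; fitted both ways against DMSO so gain or loss of cell number.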 Particulars: primary human coronary artery smooth muscle cells.
Read-out in assay [17]: serum amyloid A (SAA), SAA1 (gene 6288)
Kind of assay: BSK_CASM3C_SAA: BioMAP Diversity Plus: CASM3C Assay for serum amyloid A (SAA) Biomarker Activity (AID 2283049).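 Further: SAA protein level quantified by ELISA.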 Particulars: primary human coronary artery smooth muscle cells; actives raise or lower the signal.

Read-out in assay [18]: Tissue Factor, F3 (gene 2152)
Briefly: BSK_CASM3C_TissueFactor: BioMAP Diversity Plus: CASM3C Assay for Tissue Factor Biomarker Activity (AID 2283052).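 Further: cell surface tissue factor protein level read by ELISA.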 Particulars: primary human coronary artery smooth muscle cells; actives raise or lower the signal.

Read-out in assay [19]: Interferon-gamma inducible Protein 10 (IP10), CXCL10 (gene 3627)
Briefly: BSK_hDFCGF_IP10: BioMAP Diversity Plus: hDFCGF Assay for Interferon-gamma inducible Protein 10 (IP10) Biomarker Activity (AID 2283053). Particulars: primary human foreskin fibroblasts; actives raise or lower the signal. An outline of the steps:
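Primary human foreskin fibroblasts exposed to chemicals for 24 h. IP-10 measured by ELISA; changes fitted bidirectionally against DMSO baseline.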

Read-out in assay [20]: Epidermal growth factor receptor (EGFR), EGFR (gene 1956)
Briefly: BSK_hDFCGF_EGFR: BioMAP Diversity Plus: hDFCGF Assay for Epidermal growth factor receptor (EGFR) Biomarker Activity (AID 2283057). Particulars: primary human foreskin fibroblasts; actives raise or lower the signal. An outline of the steps: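 Primary human foreskin fibroblasts (hDFCGF system), sampled 24 h after dosing; EGFR quantified by ELISA. Bidirectional fit relative to DMSO baseline; SRB total-protein staining in parallel cultures for cytotoxicity.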

E-selectin (Homo sapiens), sequence (P16581 whole entry, looked up): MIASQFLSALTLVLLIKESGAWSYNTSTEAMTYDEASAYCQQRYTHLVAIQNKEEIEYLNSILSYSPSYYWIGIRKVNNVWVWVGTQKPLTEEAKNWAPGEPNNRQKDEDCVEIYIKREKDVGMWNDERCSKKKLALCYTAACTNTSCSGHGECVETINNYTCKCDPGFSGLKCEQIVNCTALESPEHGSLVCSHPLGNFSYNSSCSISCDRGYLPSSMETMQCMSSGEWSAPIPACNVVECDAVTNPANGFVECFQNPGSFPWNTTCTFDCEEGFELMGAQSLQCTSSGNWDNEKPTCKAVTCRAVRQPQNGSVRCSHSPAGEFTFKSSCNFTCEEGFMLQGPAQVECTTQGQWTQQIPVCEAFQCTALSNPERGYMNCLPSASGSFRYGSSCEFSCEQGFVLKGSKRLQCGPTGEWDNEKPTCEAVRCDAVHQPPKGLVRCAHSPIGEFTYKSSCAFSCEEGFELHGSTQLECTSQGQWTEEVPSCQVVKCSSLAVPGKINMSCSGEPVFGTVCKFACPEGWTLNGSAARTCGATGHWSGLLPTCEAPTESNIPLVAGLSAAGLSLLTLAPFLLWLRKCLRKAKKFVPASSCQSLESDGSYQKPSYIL

`COc1ccc(CO)cc1`: the result in assay [1], in assay [2], in [3], in [4], in assay [5] and in assay [6] was inactive. The result in assay [7], in [8], in assay [9], in assay [10], in assay [11] and in assay [12] was inactive. Also, the outcome in assay [13], in assay [14], in [15], in assay [16], in [17] and in assay [18] was inactive. Further, the result in [19] and in assay [20] was inactive.

As to `O=S(=O)(c1ccccc1)c1ccccc1`, the outcome in assay [1], in assay [2], in assay [3], in assay [4], in assay [5] and in assay [6] was inactive. Further, the result in [7], in assay [8], in [9], in assay [10], in assay [11] and in [12] was inactive. Further, the result in [13], in assay [14], in assay [15], in assay [16], in [17] and in assay [18] was inactive. Further, the outcome in assay [19] and in assay [20] was inactive.

The term AC50 denotes the concentration at which the activity in the assay is half-maximal. With `O=C(CCl)c1ccccc1`, the half-maximal activity concentration (AC50) was 3.06 µM (active) in assay [1]; 7.82 µM (active) in assay [2]; 6.81 µM (active) in assay [3]; 6.97 µM (active) in [4]; 3.54 µM (active) in assay [8]; 29.9 µM (active) in assay [9]. For the same molecule, the AC50 in [10] was 36.5 µM (active); in assay [11] it was 36.2 µM (active); in assay [12], 12.7 µM (active); in assay [13], 6.84 µM (active); in assay [14] it was 33 µM (active); in assay [15] it was 12.5 µM (active). For the same molecule, the AC50 in assay [16] is 2.44 µM (active); in assay [17], 14.6 µM (active); in [19], 4.64 µM (active). Besides, the outcome in assay [5], in assay [6], in assay [7], in [18] and in assay [20] was inactive.

For `CNC(=O)Oc1cc(C)c(SC)c(C)c1`, the AC50 in [1] was 20 µM (active); in [3], 13 µM (active); in assay [4], 20 µM (active); in assay [8] it was 20 µM (active); in assay [13], 12.9 µM (active); in assay [14] it was 7.52 µM (active). Besides, the AC50 in assay [16] is 20 µM (active); in assay [18], 8.16 µM (active). For the same molecule, the result in assay [2], in assay [5], in assay [6], in [7], in assay [9] and in [10] was inactive. The result in assay [11], in assay [12], in assay [15], in [17], in assay [19] and in assay [20] was inactive.

With `C=CC(=O)OCC(CC)CCCC` (stereo not given), the AC50 is 20 µM (active) in assay [1]; 27.6 µM (active) in [3]; 3.97 µM (active) in assay [7]; 0.159 µM (active) in [8]; 27.6 µM (active) in assay [19]. Also, the result in assay [2], in assay [4], in [5], in [6], in [9] and in assay [10] was inactive. For the same molecule, the outcome in assay [11], in assay [12], in assay [13], in [14], in [15] and in [16] was inactive. Also, the result in [17], in assay [18] and in assay [20] was inactive.
